# Most compounds without a hit are left out; they make up all but 1.2% or so of the library.
# RGS16-Gao: modulators of RGS16 binding to Galphao, primary screen, biochemical, human proteins, multiplexed bead flow cytometry. AID 1441, 2008. binding response (% of control), % at 10 µM. 0.38% of 220,000 active. bead-based flow cytometry RGS16-Galphao binding, fluorescence; actives lie on both sides. Regulator of G-protein signaling 16 (Homo sapiens) + Guanine nucleotide-binding protein …;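 also: Galphao activated by GDP with aluminum fluoride before binding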
# GSH bead fluor: compound fluorescence on glutathione beads, profiling panel, artefact control, biophysical, 488/530 nm, flow cytometry. GSH beads flow cytometry, compound fluorescence 488/530 nm; hits give high values. fluorescence (KMESF) at 10 µM. 0.25% of 190,000 active; in the data active = fluorescence above about 89;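 also: glutathione beads carrying GST-tagged Bcl family fusion proteins plus one bare bead set; values are compound well signal with DMSO vehicle wells as background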
# RGS4-Gao reg: modulators of RGS4 binding to Galphao, primary screen, biochemical, multiplexed bead flow cytometry; Guanine nucleotide-binding protein G(o) subunit alpha (Homo sapiens), P09471; actives lie on both sides; binding response (% of control), % at 10 µM; 0.33% of 220,000 active; AID 1415, 2008; in the data active = binding response below about 49% or above about 150%; inactive = in between;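 also: fluorescent Galphao activated with aluminum fluoride binding bead-coupled RGS4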
# Avidin fluor: green autofluorescence of compounds with avidin beads – biophysical, 488/530 nm, flow cytometry, artefact control, profiling panel | compound fluorescence 488/530 nm; hits give high values | fluorescence (KMESF) at 10 µM | 0.38% of 220,000 active; in the data active = fluorescence above about 47
# RGS8-Gao reg: RGS8-Galphao binding modulators, primary screen, biochemical, multiplexed bead flow cytometry | AID 1423, 2008 | actives lie on both sides | 0.34% of 220,000 active | response (percent of control binding), % at 10 µM; in the data active = response below about 60% or above about 140%; inactive = in between;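 also: Galphao activated as the GDP aluminium fluoride complex binding bead-coupled RGS8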
# RGS7-Gao: RGS7-Galphao binding modulators, primary screen, biochemical, multiplexed bead flow cytometry; Guanine nucleotide-binding protein G(o) subunit alpha (Homo sapiens), P09471; actives lie on both sides; binding response (% of control), % at 10 µM; 0.35% of 220,000 active; AID 1439, 2008; in the data active = binding response below about 49% or above about 150%; inconclusive = no clear call, values can overlap the other calls; inactive = in between;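 also: fluorescent Galphao held in activated GDP-AlF4 state binding bead-coupled RGS7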
# RGS-Gao: modulators of RGS–Galpha-o binding, primary screen, biochemical, multiplexed beads, flow cytometry, RGS4/7/8/16/19; shares compounds with RGS16-Gao; multiplexed bead flow cytometry; RGS4–Galpha-o binding response, % at 10 µM; 99% of 1,600 active; AID 1504, 2009;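 also: fluorescently labeled Galpha-o bound to GDP with aluminium fluoride binding biotinylated RGS beads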
# Target sequence (P09471 whole entry, looked up): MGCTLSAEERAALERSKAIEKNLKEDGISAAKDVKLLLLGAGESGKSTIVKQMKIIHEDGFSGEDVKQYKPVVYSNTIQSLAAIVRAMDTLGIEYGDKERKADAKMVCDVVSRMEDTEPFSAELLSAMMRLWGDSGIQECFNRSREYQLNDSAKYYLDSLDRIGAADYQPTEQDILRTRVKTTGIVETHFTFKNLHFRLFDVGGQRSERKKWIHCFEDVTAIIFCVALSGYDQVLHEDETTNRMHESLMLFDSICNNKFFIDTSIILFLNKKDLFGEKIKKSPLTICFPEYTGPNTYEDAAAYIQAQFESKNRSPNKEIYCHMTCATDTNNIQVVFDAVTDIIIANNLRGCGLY
# Target sequence (P49798 whole entry, looked up): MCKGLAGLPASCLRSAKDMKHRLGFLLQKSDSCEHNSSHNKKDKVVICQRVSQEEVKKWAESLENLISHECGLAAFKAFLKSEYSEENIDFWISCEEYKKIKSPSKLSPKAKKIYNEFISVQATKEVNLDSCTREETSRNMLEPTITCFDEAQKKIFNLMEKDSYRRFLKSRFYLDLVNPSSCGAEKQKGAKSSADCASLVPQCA
# Biotin-avidin: disruption of biotin probe capture by avidin, counter-screen for RGS protein interaction modulators, biochemical, flow cytometry, bead-based; shares compounds with RGS16-Gao; streptavidin beads, fluorescein-biotin binding; inhibition, % at 10 µM; 1,700 tested, under 10 active; AID 1783, 2009;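 active = inhibition above 50%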;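 also: median green fluorescence of gated singlet beads compared with DMSO control wells; 0% = DMSO wells and 100% = complete loss of bead fluorescence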
# RGS8-Gao confirm: RGS8-Galphao binding modulators, confirmation, biochemical, multiplexed bead flow cytometry, single concentration. bead-based flow cytometry RGS8-Galphao binding, fluorescence; actives lie on both sides. binding response (% of control), % at 10 µM. shares compounds with RGS16-Gao. 3% of 1,700 active; in the data active = binding response below about 72% or above about 130%; inactive = in between;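 also: Galphao activated as GDP AlF4 complex before binding bead RGS8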
# RGS7-Gao single: RGS7-Galphao binding modulators, confirmation, biochemical, multiplexed bead flow cytometry, single concentration; shares compounds with RGS16-Gao; bead-based flow cytometry RGS7-Galphao binding; actives lie on both sides; response (percent of control binding), % at 10 µM; 7.8% of 1,700 active; AID 1837, 2009; in the data active = response below about 75% or above about 130%; inactive = in between;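 also: fluorescent Galphao activated with GDP and aluminum fluoride binding bead-coupled RGS7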
# RGS16-Gao conf: modulators of RGS16-Galphao protein binding, confirmation, biochemical, single concentration, multiplexed bead flow cytometry. shares compounds with RGS16-Gao. bead-based flow cytometry; actives lie on both sides. 4% of 1,700 active. response (% of control binding), % at 10 µM; in the data active = response below about 74% or above about 130%; inactive = in between;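 also: Galphao activated as the GDP aluminium fluoride complex binding bead-coupled RGS16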
# RGS4-Gao confirm: modulators of RGS4-Galphao protein binding, confirmation, biochemical, single concentration, multiplexed bead flow cytometry | binding response (% of control), % at 10 µM | actives lie on both sides | 4% of 1,700 active | shares compounds with RGS16-Gao; in the data active = binding response below about 74% or above about 130%; inactive = in between
# RGS19-Gao conf: regulators of RGS19-Galphao binding, confirmation, biochemical, single point, multiplexed bead flow cytometry | shares compounds with RGS16-Gao | bead-based flow cytometry RGS19-Galphao binding; actives lie on both sides | response (percent of control binding), % at 10 µM | AID 1841, 2009 | 5% of 1,700 active; in the data active = response below about 50% or above about 160%; inactive = in between;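 also: 100% = no compound control and 0% = blank background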
# An asterisk follows results filed as active; i = inactive; u = inconclusive; x = not tested or not shown; [ ] = another dose, or the depositor's remark. Unless noted, no rule for the calls is given here.
SMILES,RGS16-Gao,GSH bead fluor,RGS4-Gao reg,Avidin fluor,RGS8-Gao reg,RGS7-Gao,RGS-Gao,Biotin-avidin,RGS8-Gao confirm,RGS7-Gao single,RGS16-Gao conf,RGS4-Gao confirm,RGS19-Gao conf
O=C(NCC(=O)N(CC1CCCO1)C(C(=O)NC1CCCCC1)c1ccc(F)cc1)c1ccco1 (configuration not stated),105.9,10,165.0*[activator],175*,94.4,236.6*[activator],x,1.0,99.0,97.8,99.0,99.1,101.8
COc1ccc(C(F)(F)F)cc1NC(=O)c1nc2nc(C)cc(C(F)F)n2n1,4.5,31,37.8*,1,30.1*,33.4*,x,i,99.0,106.5,100.7,102.9,101.2
CCOC(=O)CN1C(c2ccc(O)cc2)Nc2ccc(Br)cc2C1c1ccccc1 (configuration not stated),14.4*,5,84.6,2,61.6,95.5,84.6*,0.3,100.8,94.8,96.0,96.8,128.9
CN(C)c1cccc(C(=O)Nc2cc(C(F)(F)F)ccc2-n2cnc3ccccc32)c1,196.9*[activator],14,106.1,8,126.5,115.4,106.1*,0.3,99.9,97.4,97.6,99.5,102.5
Cc1ccc(S(=O)(=O)N2CCN(C(=O)c3cccc(F)c3)CC2)cc1,107.2,27,124.9,172*,93.6,264.3*[activator],124.9*,0.7,98.4,91.7,93.1,94.3,92.6
Cc1noc(C)c1CCC(=O)N1CCCC(CCC(=O)NCc2ccc(F)c(F)c2)C1 (configuration not stated),100.4,14,100.5,13,102.2,100.2,x,x,x,x,x,x,x
Cc1cc(C)cc(-n2c(SCC(=O)Nc3cccc(S(=O)(=O)NC4=NCCCCC4)c3)nc3ccccc3c2=O)c1,105.3,13,102.8,15,105.5,101.3,x,x,x,x,x,x,x
O=C1NC(=O)C2(COC(c3cccc([N+](=O)[O-])c3)OC2)S1 (configuration not stated),93.8,13,95.5,9,95.0,u,x,x,x,x,x,x,x
COc1ccc(-n2c(SCC(=O)Nc3cc(C(=O)O)ccc3C)nc3ccccc3c2=O)cc1Cl,105.5,x,110.3,4,108.9,u,x,x,x,x,x,x,x
COc1ccc(Cl)cc1S(=O)(=O)N1CCN(C)CC1,106.9,22,101.4,8,100.4,103.3,x,x,x,x,x,x,x
